PubChem BioAssay (EPA / NIEHS)
The source made the active and inactive calls. The calls were made as follows: active = hit-call score of the fitted dose curve at least 0.9, where 1 is the maximum; inactive = score below 0.9.

Tests used:
Settings in all cases: mRNA level, 48 h; actives raise or lower the signal
HGF (gene 3082) = assay: LTEA_HepaRG_HGF: Life Technologies and Expression Analysis (LTEA) Assay for Hepatocyte Growth Facto (HGF) using HepaRG (AID 2283505)
Method in brief: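 HepaRG, 48 h dosing, 8-pt half-log series from 100 uM in 0.5% DMSO, duplicates. Readout: TaqMan qRT-PCR of HGF mRNA, housekeeping-normalized; bidirectional curve fit vs DMSO baseline.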

[1] = read-out: Insulin Like Growth Factor 1 (IGF1), IGF1 (gene 3479); assay: LTEA_HepaRG_IGF1: Life Technologies and Expression Analysis (LTEA) Assay for Insulin Like Growth Factor 1 (IGF1) using HepaRG (AID 2283506)
Method in brief: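 HepaRG, plated 48 h, then switched to serum-free induction media; test chemical 8-pt half-log from 100 uM (0.5% DMSO), duplicate, 48 h. Lysis in RLT, TaqMan qRT-PCR, norm. ACTB/GAPDH/POLR2A. Bidirectional fit vs DMSO.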

[2] = read-out: Intercellular Adhesion Molecule 1 (ICAM1), ICAM1 (gene 3383); assay: LTEA_HepaRG_ICAM1: Life Technologies and Expression Analysis (LTEA) Assay for Intercellular Adhesion Molecule 1 (ICAM1) using HepaRG (AID 2283507)
Method in brief: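 HepaRG, 48 h exposure, 8-pt half-log series from 100 uM, 0.5% DMSO vehicle, duplicates. Readout: TaqMan qRT-PCR mRNA, housekeeping-normalized (ACTB/GAPDH/POLR2A). Bidirectional curve fit vs DMSO baseline.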

[3] = read-out: Insulin-like growth factor-binding protein 1 (IGFBP1), IGFBP1 (gene 3484); assay: LTEA_HepaRG_IGFBP1: Life Technologies and Expression Analysis (LTEA) Assay for Insulin-like growth factor-binding protein 1 (IGFBP1) using HepaRG (AID 2283508)
Method in brief: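 qRT-PCR mRNA read-out (TaqMan, Fluidigm array), normalised to three housekeeping genes; HepaRG cells, 48 h exposure, 8-pt half-log series from 100 uM, 0.5% DMSO vehicle; bidirectional curve fit vs DMSO baseline.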

[4] = read-out: Interleukin 6 (IL6), IL6 (gene 3569); assay: LTEA_HepaRG_IL6: Life Technologies and Expression Analysis (LTEA) Assay for Interleukin 6 (IL6) using HepaRG (AID 2283509)
Method in brief: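 HepaRG cells exposed in duplicate for 48 h to eight half-log concentrations, top 100 uM, in 0.5% DMSO serum-free induction medium. mRNA measured by qRT-PCR, normalized to ACTB, GAPDH and POLR2A. Bidirectional fit versus DMSO.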

[5] = read-out: Interleukin 6 Receptor (IL6R), IL6R (gene 3570); assay: LTEA_HepaRG_IL6R: Life Technologies and Expression Analysis (LTEA) Assay for Interleukin 6 Receptor (IL6R) using HepaRG (AID 2283510);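 as to AC50: differentiated human HepaRG liver cells in serum-free induction medium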
Method in brief: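 Readout is IL6R transcript level by TaqMan qRT-PCR, normalized to three housekeeping genes and fitted bidirectionally against 0.5% DMSO controls. Human HepaRG cells received chemicals for 48 h in serum-free induction medium, highest concentration 100 uM.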

[6] = read-out: Potassium channel subfamily K member 1 (KCNK1), KCNK1 (gene 3775); assay: LTEA_HepaRG_KCNK1: Life Technologies and Expression Analysis (LTEA) Assay for Potassium channel subfamily K member 1 (KCNK1) using HepaRG (AID 2283511)
Method in brief: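 Differentiated HepaRG cells, 48 h exposure in serum-free induction medium with 0.5% DMSO; 8 concentrations, half-log from 100 uM, duplicate. KCNK1 mRNA by qRT-PCR, normalized to ACTB, GAPDH, POLR2A; bidirectional fit vs DMSO.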

[7] = read-out: Keratin 19 (KRT19), KRT19 (gene 3880); assay: LTEA_HepaRG_KRT19: Life Technologies and Expression Analysis (LTEA) Assay for Keratin 19 (KRT19) using HepaRG (AID 2283512)
Method in brief: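 HepaRG, 48 h chemical exposure, 8-pt half-log CRC from 100 uM, 0.5% DMSO vehicle, duplicates. Readout: TaqMan qRT-PCR of KRT19 mRNA, housekeeping-normalized (ACTB/GAPDH/POLR2A). Bidirectional fit vs DMSO baseline.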

[8] = read-out: JUN Transcription Factor, JUN (gene 3725); assay: LTEA_HepaRG_JUN: Life Technologies and Expression Analysis (LTEA) Assay for JUN Transcription Factor using HepaRG (AID 2283513)
Method in brief: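 Cells plated 48 h, medium switched to serum-free induction medium, then dosed 48 h (100 uM top, half-log dilutions, 0.5% DMSO). RNA isolated; JUN measured by qRT-PCR against three housekeeping genes; gain or loss fitted relative to DMSO.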

[9] = read-out: Lipase C (LIPC), LIPC (gene 3990); assay: LTEA_HepaRG_LIPC: Life Technologies and Expression Analysis (LTEA) Assay for Lipase C (LIPC) using HepaRG (AID 2283514)
Method in brief: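 HepaRG cells, 48 h after plating, treated in duplicate for 48 h in serum-free induction medium over 8 half-log concentrations from 100 uM, 0.5% DMSO. LIPC mRNA by TaqMan qRT-PCR normalized to ACTB/GAPDH/POLR2A; bidirectional fit versus DMSO.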

Measured: AC50

NC(=O)N1c2ccccc2C=Cc2ccccc21
inactive: all assays above

C=CCc1cc(S(=O)(=O)c2ccc(O)c(CC=C)c2)ccc1O
active: HGF (gene 3082) 79.5 µM | [1] 83.5 µM | [3] 79.6 µM | [4] 93.2 µM | [5] 75.9 µM | [7] 50 µM | [9] 84.9 µM
inactive: [2] | [6] | [8]

C[C@@H](Oc1ccc(CNC(=O)c2cccnc2Oc2ccc3c(c2)OCO3)c(F)c1)C(=O)O
inactive: all assays above

CCn1nc(C)c2c1C(=O)NCC(c1ccc(O)cc1)=N2
active: [7] 1.84 µM
inactive: all other assays above

O=C(NO)C1(NS(=O)(=O)c2ccc(Oc3ccc(F)cc3)cc2)CCOCC1
active: [1] 50 µM | [7] 71.4 µM
inactive: all other assays above

c1ccc2cc3ccccc3cc2c1
inactive: all assays above

C[C@]12C=CC(=O)C=C1CC[C@H]1[C@@H]3C[C@@H](O)[C@](O)(C(=O)CO)[C@@]3(C)C[C@H](O)[C@@]12F
inactive: all assays above

OCCOCCOCCO
inactive: all assays above

Cc1ccc(S(=O)(=O)NC(=O)NN2CCCCCC2)cc1
inactive: all assays above

CCc1cccc(CC)c1N
inactive: all assays above

COc1cc(C(C)C)c2c(c1)S(=O)(=O)N(COc1cc(=O)n3cccc(OCCN4CCCCC4)c3n1)C2=O
active: HGF (gene 3082) 12.5 µM | [4] 12.5 µM | [5] 12.5 µM | [7] 12.5 µM
not listed: [9]
inactive: all other assays above

CCCc1ccccc1
inactive: all assays above

CC(C)CC(C)O (centres undefined)
inactive: all assays above

Nc1ccn([C@@H]2O[C@H](CO)[C@@H](O)[C@@H]2O)c(=O)n1
inactive: all assays above

NC(=O)NN=Cc1ccc([N+](=O)[O-])o1
inactive: [4] | [5] | [7]
active: HGF (gene 3082) 12.4 µM | [1] 9.92 µM | [2] 0.211 µM | [3] 50 µM | [6] 0.223 µM | [8] 11.6 µM | [9] 0.233 µM

CCOC(N)=O
inactive: all assays above

COCc1nnc(-c2ccc[n+]([O-])c2)n1-c1c(Cl)c(Cl)cc2[nH]c(=O)c(=O)[nH]c12
inactive: all assays above
